The values that follow come from PubChem BioAssay.

The source made the active and inactive calls.

A short description of assay [1]: binders of probe aFSTL3 on microarray, primary screen, stem cell growth factor project, biochemical, small-molecule microarray, fluorescence 635/667 (AID 1064).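 Note: measures binding of the biotinylated anti-FSTL3 antibody to printed compounds.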 Conditions: higher = more signal.
A short description of assay [2]: binders from COS7 lysate, DM2A8 probe, primary screen, torsin A project, cell lysate, small-molecule microarray, fluorescence 635/667 (AID 1065). Conditions: higher = more signal, COS7 lysate expressing mutant human TOR1A.
A short description of assay [3]: binders of probe aFGF2 on microarray, primary screen, stem cell growth factor project, biochemical, small-molecule microarray, fluorescence 635/667 (AID 1067).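 Note: measures binding of biotinylated aFGF2 protein to printed compounds on slides; z-score merges feature fluorescence and signal-to-noise across triplicate slides.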 Conditions: higher = more signal.
Assay [4] can be described thus: binders of probe aFGF10 on microarray, primary screen, stem cell growth factor project, biochemical, small-molecule microarray, fluorescence 635/667 (AID 1071).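 Note: score merges 667 nm spot intensity and signal to noise from triplicate slides.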 Conditions: higher = more signal.
For assay [5], the target named is Neurogenic locus notch homolog protein 2 (Homo sapiens) (UniProt Q04721). The assay is described as follows: Notch2 binders on small-molecule microarrays, primary screen, biochemical, small-molecule microarray, 635 nm fluorescence, stem cell growth factors (AID 1073). Conditions: Notch2 binding, higher = more signal.
In assay [6] the target is Pro-neuregulin-1, membrane-bound isoform (Homo sapiens) (UniProt Q02297). The assay is described as follows: NRG1 binders on small-molecule microarrays, primary screen, psychiatric disease protein project, biochemical, small-molecule microarray, fluorescence 635/667 (AID 1075).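 Note: score combines 667 nm spot fluorescence with signal to noise.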 Conditions: NRG1 binding, 635 nm fluorescence, higher = more signal.
Assay [7] relates to Neuregulin-1 EGF-like domain. In words: binders of neuregulin-1 EGF-like domain, primary screen, biochemical, small-molecule microarray, 635 nm fluorescence (AID 1081).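 Note: binding of the protein to compounds printed on small-molecule microarray slides.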 Conditions: small-molecule microarray binding, higher = more signal.
The nature of assay [8]: FRG1 promoter luciferase signal modulators, primary screen, FRG1 inhibition for FSHD, cell-based, C2C12 myotubes, firefly/Renilla luciferase, luminescence (AID 1084). Conditions: higher = more signal, called active from +8 up or from −8 down.
Assay [9] can be described thus: binders of probe aFST on microarray, primary screen, stem cell growth factor project, biochemical, small-molecule microarray, fluorescence 635/667 (AID 1086).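 Note: score merges 667 nm fluorescence with signal-to-noise of each printed compound spot.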 Conditions: higher = more signal.
The nature of assay [10]: binders of probe aHhip on microarray, primary screen, stem cell growth factor project, biochemical, small-molecule microarray, fluorescence 635/667 (AID 1087).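 Note: score merges spot fluorescence at 667nm with spot signal to noise ratio.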 Conditions: higher = more signal.
The subject of assay [11] is PRMT1 (protein arginine N-methyltransferase 1). In words: PRMT1 binders on small-molecule microarrays, primary screen, biochemical, small-molecule microarray, 635 nm fluorescence (AID 1088).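 Note: binding of Prmt1 protein to compounds spotted on small-molecule microarray slides.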 Conditions: small-molecule microarray binding, higher = more signal.
The nature of assay [12]: yeast growth modulation, basal conditions, primary screen, YJM789 clinical isolate, OD600, 24 h (AID 1089).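 Note: growth of clinical yeast isolate S. cerevisiae YJM 789 seeded 1000 cells per well; test concentration not given here.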 Conditions: S. cerevisiae YJM789 growth, higher = more signal, called active from +8 up or from −8 down.
A short description of assay [13]: fission yeast growth modulation, primary screen, strain 972, OD600, 24 h, no modulator (AID 1090).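 Note: basal condition with compound alone and no growth modifier present; test concentration not given here.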 Conditions: S. pombe 972 growth, higher = more signal, called active from +8 up or from −8 down.
Assay [14] in a line: S. cerevisiae growth modulation with rapamycin, primary screen, strain BY4716, OD600, 96 h (AID 1091). Note: test concentration not given here. Conditions: higher = more signal, called active from +8 up or from −8 down.
The target in assay [15] is Torsin-1A-interacting protein 2 (Homo sapiens) (UniProt Q8NFQ8). The assay is described as follows: LULL1 binders on small-molecule microarray, primary screen, cell lysate, human LULL1 lysate, 635/667 nm fluorescence (AID 1092).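 Note: probe is lysate of COS7 cells overexpressing human LULL1; score merges per-feature 667 nm fluorescence with signal-to-noise.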 Conditions: hLULL1 lysate binding, 635 nm fluorescence, higher = more signal.
Assay [16] can be described thus: E. coli growth modulation, two-sided OD650, primary screen, E. coli filamentation project, strain DRC41, 24 h (AID 1093).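 Note: MC1000 strain lacking acrAB efflux and sulA so SOS filamentation is blocked; test concentration not given here.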 Conditions: OD650, 24 h, higher = more signal, called active from +8 up or from −8 down.
Assay [17] can be described thus: small-molecule microarray binders of probe aLefty2, primary screen, biochemical, biotinylated probe, 635/667 nm fluorescence (AID 1094).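 Note: score merges spot fluorescence near 667 nm with spot signal-to-noise ratio.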 Conditions: higher = more signal.
The subject of assay [18] is Noggin (protein binding on small-molecule microarray). In words: Noggin binders on small-molecule microarray, primary screen, biochemical, 635/667 nm fluorescence (AID 1095).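 Note: score merges 667 nm feature fluorescence with signal to noise over triplicate slides.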 Conditions: 635 nm fluorescence, higher = more signal.
Assay [19] concerns the target Neurogenic locus notch homolog protein 3 (Homo sapiens) (UniProt Q9UM47). In words: NOTCH3 binders on small-molecule microarray, primary screen, biochemical, 635/667 nm fluorescence (AID 1096). Conditions: NOTCH3 binding, 635 nm fluorescence, higher = more signal.
Assay [20] is described as follows: small-molecule microarray binders of probe aEGFR, primary screen, biochemical, biotinylated probe, 635/667 nm fluorescence (AID 1097).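 Note: probe is a biotinylated anti-EGFR antibody binding compounds printed on slides; score combines fluorescence near 667 nm and signal to noise of each spot.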 Conditions: higher = more signal.

Sequence of Neurogenic locus notch homolog protein 3 (Homo sapiens) (Q9UM47 whole entry, looked up): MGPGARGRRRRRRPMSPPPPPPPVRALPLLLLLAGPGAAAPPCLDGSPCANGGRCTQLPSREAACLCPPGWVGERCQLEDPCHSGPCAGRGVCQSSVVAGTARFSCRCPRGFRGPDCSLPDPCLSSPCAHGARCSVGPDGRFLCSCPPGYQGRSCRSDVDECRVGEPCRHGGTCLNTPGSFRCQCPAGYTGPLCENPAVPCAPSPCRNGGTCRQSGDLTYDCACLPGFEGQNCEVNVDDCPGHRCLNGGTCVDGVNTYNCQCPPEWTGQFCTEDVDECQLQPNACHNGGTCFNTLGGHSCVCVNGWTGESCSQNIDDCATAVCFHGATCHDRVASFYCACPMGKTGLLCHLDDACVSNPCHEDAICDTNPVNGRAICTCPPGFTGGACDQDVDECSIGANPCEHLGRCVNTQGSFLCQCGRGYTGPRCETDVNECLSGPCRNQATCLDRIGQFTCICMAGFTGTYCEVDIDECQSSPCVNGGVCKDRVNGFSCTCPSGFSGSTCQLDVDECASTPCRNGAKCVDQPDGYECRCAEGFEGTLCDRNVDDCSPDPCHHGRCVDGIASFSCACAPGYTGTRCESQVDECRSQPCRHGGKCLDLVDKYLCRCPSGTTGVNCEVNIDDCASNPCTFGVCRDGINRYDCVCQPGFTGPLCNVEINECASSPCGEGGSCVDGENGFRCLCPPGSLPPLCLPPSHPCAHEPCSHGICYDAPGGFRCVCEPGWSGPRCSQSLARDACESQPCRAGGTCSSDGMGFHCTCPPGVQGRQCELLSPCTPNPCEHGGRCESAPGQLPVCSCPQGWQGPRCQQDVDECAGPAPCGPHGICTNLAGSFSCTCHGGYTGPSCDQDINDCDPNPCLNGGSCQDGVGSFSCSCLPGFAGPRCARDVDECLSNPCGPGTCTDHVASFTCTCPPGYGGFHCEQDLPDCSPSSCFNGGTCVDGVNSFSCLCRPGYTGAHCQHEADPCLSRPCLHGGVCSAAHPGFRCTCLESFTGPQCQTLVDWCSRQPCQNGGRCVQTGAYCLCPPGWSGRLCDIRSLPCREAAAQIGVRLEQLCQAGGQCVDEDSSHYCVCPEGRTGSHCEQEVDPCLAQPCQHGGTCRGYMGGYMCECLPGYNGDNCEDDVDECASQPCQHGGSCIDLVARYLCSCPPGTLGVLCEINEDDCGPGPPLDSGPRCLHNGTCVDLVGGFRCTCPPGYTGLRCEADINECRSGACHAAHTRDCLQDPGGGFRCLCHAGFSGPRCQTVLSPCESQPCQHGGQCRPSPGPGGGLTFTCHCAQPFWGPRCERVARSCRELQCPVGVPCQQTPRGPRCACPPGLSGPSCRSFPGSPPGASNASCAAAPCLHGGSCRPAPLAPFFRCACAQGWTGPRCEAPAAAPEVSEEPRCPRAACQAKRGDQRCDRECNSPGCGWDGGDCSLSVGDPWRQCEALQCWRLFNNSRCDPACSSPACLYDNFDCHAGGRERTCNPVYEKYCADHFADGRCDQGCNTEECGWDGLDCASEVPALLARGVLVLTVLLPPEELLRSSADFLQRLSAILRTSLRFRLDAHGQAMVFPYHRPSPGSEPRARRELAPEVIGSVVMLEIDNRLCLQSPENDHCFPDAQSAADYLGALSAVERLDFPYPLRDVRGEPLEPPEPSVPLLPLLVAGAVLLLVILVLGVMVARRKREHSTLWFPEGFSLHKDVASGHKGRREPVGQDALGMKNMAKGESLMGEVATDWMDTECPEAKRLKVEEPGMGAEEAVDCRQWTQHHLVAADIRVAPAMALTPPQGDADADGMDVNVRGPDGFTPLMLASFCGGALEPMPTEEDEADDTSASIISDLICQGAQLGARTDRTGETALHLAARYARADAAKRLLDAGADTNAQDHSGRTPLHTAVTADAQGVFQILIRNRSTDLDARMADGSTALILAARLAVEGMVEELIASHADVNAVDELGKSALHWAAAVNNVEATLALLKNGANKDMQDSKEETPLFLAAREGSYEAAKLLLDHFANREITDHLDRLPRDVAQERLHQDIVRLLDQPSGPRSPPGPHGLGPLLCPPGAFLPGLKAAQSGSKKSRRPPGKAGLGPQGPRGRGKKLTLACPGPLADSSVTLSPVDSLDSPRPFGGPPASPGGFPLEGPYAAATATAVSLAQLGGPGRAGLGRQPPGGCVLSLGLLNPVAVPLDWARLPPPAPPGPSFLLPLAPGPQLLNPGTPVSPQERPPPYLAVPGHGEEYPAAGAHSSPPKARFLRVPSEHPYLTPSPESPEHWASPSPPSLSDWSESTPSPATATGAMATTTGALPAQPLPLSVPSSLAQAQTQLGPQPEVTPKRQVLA
Sequence of Pro-neuregulin-1, membrane-bound isoform (Homo sapiens) (Q02297 whole entry, looked up, the tested form may be a part, canonical isoform): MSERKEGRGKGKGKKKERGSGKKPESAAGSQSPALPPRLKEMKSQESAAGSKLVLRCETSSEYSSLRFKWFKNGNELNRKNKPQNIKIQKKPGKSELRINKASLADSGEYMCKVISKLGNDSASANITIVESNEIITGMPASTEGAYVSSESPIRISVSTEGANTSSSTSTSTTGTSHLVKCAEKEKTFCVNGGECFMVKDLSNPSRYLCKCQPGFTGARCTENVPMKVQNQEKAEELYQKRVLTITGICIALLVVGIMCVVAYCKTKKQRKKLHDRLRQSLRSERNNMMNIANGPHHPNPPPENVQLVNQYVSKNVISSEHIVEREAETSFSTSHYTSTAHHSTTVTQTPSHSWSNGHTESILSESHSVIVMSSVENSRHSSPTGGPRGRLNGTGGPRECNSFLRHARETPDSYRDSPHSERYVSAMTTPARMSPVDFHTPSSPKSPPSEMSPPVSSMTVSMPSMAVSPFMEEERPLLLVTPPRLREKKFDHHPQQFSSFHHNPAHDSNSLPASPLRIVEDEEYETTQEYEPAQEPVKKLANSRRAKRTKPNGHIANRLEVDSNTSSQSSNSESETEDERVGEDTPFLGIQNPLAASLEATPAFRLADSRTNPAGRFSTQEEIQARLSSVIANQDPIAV
Sequence of Torsin-1A-interacting protein 2 (Homo sapiens) (Q8NFQ8 whole entry, looked up): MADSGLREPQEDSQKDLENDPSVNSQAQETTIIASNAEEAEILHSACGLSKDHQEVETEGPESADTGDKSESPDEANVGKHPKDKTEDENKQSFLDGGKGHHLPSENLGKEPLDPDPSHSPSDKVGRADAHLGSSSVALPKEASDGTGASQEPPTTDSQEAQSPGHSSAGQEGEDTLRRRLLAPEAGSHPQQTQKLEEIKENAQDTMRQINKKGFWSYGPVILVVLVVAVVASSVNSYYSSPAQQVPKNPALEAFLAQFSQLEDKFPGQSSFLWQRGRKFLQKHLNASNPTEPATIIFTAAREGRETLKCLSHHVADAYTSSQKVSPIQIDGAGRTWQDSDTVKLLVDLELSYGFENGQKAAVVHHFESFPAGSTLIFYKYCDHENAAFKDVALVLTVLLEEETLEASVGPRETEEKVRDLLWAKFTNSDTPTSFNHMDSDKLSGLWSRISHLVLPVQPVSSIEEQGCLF

With `C=C(C)[C@@H]1CC=C(C(O)C2C=CC3C(=O)N(C4CCCCC4)C(=O)C3N2Nc2ccc(OC)cc2)CC1` (stereo not given in full), the composite z-score in assay [1] is -0.128; in [2], 0.103; in assay [3], 0.156; in assay [4], 0.594; in assay [5] it was 1.45; in assay [6] it was 1.2. Also, the composite z-score in assay [7] was 1.02; in [9] it was 1.32; in assay [10], -0.41; in assay [11], 1.55; in [15] it was 3.27; in assay [17] it was -0.0009. The composite z-score in assay [18] was 0.593; in assay [19], 1.07; in [20] it was -0.0034. In addition, the z-score in [8] was 0.0512 (inactive); in [12], 0.188 (inactive); in assay [13], 0.707 (inactive); in assay [14], 0.785 (inactive); in assay [16], -0.357 (inactive).
As for `C=CCNC(=O)[C@@H]1[C@H]2C(=O)O[C@H](c3ccccc3)[C@H](c3ccccc3)N2[C@H](c2ccc(O)cc2)[C@@]12C(=O)Nc1ccc(C#CCCO)cc12`, the composite z-score was 0.0065 in assay [1]; -0.395 in [2]; -0.13 in assay [3]; 0.508 in [4]; -1.34 in assay [5]; 1.37 in assay [6]. The composite z-score is -0.353 in [7]; -1.05 in assay [9]; -0.251 in assay [10]; -0.36 in [11]; 2.17 in [15]; -0.259 in [17]. In addition, the composite z-score was -1.2 in assay [18], -0.261 in assay [19] and -0.261 in assay [20]. Further, the z-score was -0.0378 (inactive) in assay [8]; -0.328 (inactive) in assay [12]; -0.397 (inactive) in assay [13]; -0.301 (inactive) in assay [14]; 2.31 (inactive) in assay [16].
Consider `COc1cc(C(O)C2C=CC3C(=O)N(C)C(=O)C3N2NC(=O)OC(C)(C)C)cc(OC)c1OC` (stereo not given), for which the composite z-score was 0.425 in assay [1]; -0.27 in assay [2]; 0.265 in assay [3]; 0.469 in [4]; 1.38 in [5]; 2.13 in assay [6]. Further, the composite z-score in [7] was determined as 1.38; in assay [9] it was 0.935; in [10], 0.122; in assay [11], 1.09; in [15], 3.16; in [17], 0.604. The composite z-score was -0.23 in assay [18], 0.697 in assay [19] and 0.561 in assay [20]. Besides, the z-score was -0.167 (inactive) in [8]; 0.61 (inactive) in [12]; 2 (inactive) in [13]; 1.15 (inactive) in assay [14]; -1.34 (inactive) in assay [16].
Consider `CCN(CC)c1ccc(N2CC=CC34O[C@@H]5/C=C\CCCOC(=O)C5[C@H]3C(=O)N(CCCCCO)[C@@H]4C2=O)cc1` (stereo not given in full), for which the composite z-score in assay [1] was 0.0158; in [2], -1.53; in assay [3] it was -0.205; in assay [4] it was -1.03; in assay [5], -1.2; in assay [6], 1.04. For the same compound, the composite z-score in [7] was 0.516; in assay [9], -0.663; in [10], -0.0994; in assay [11], -0.752; in [15] it was 0.45; in assay [17] it was -0.231. In addition, the composite z-score in [18] is -0.873; in assay [19], -0.404; in [20], -0.216. The z-score in assay [8] is 0.609 (inactive); in assay [12] it was -0.177 (inactive); in assay [13], -0.691 (inactive); in [14], -0.624 (inactive); in assay [16], -0.838 (inactive).
As for `COCCCNC(=O)[C@@]1(Cc2ccccc2CN=[N+]=[N-])N=C(c2ccc(OCCCO)cc2)O[C@H]1c1ccccc1N=[N+]=[N-]`, the composite z-score stood at 0.749 in assay [1]; 1.06 in assay [2]; 0.0524 in assay [3]; 1.18 in assay [4]; 1.18 in assay [5]; 0.765 in assay [6]. Further, the composite z-score is 1.05 in assay [7]; 1.27 in [9]; 0.351 in [10]; 1.31 in assay [11]; 2.67 in assay [15]; 0.214 in assay [17]. For the same compound, the results for the composite z-score in assay [18], in assay [19] and in [20] were 0.399, 0.671 and 0.525, respectively. Also, the z-score in [8] was -1.21 (inactive); in assay [12] it was -0.299 (inactive); in assay [13] it was -0.954 (inactive); in assay [14], 2.08 (inactive); in assay [16], 2.53 (inactive).
